Consider 40 compounds from PubChem BioAssay (Tox21).

Experiment [1] addresses Acetylcholinesterase (Homo sapiens) (UniProt P22303). Kind of experiment: Acetylcholinesterase (AChE) small molecule antagonists: colormetric cell-based qHTS assay (AID 1347395). Further: nearly all actives have a fitted effect of over 30% in size. The method, boiled down:
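Colorimetric readout: DTNB quantifies thiocholine from acetylthiocholine hydrolysed by endogenous AChE of SH-SY5Y cells (2,000/well, plated overnight). Compound pretreatment 30 min, substrate incubation 90 min, both 37 C.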

For experiment [2] the target is unchanged. Kind of experiment: Acetylcholinesterase (AChE) small molecule antagonists: enzyme-based qHTS assay (AID 1347397). Further: nearly all actives have a fitted effect of over 55% in size. The note with it: Potency: AChE enzyme activity inhibition; outcome: AChE enzyme activity inhibition. In outline: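 Recombinant human AChE, dispensed at 50 mU/mL, was preincubated with Tox21 10K compounds or DMSO vehicle for 30 min at room temperature. DTNB plus acetylthiocholine was then added, and thiocholine was measured colorimetrically after a further 10 min.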

The target is the same in experiment [3]. Kind of experiment: Acetylcholinesterase (AChE) small molecule antagonists: fluorescence cell-based qHTS assay (AID 1347398). Further: nearly all actives have a fitted effect of over 50% in size. Further: potency means the concentration at half of the fitted maximal effect. The note with it: Potency: AChE activity; outcome: AChE activity. The method, boiled down:
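Human SH-SY5Y cells were plated overnight at 37 C, exposed to compound for 30 min at 37 C, 5% CO2, then given acetylthiocholine plus Thiolite Green for 40 min at room temperature; thiocholine fluorescence (Ex/Em 490/520 nm) reports endogenous AChE activity.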

Experiment [4] has the same target. The experiment in a line: Acetylcholinesterase (AChE) small molecule antagonists: enzyme-based qHTS assay with human liver microsomes (AID 1347399). Further: nearly all actives have a fitted effect of over 60% in size. The note with it: Potency: qHTS inhibition; outcome: qHTS inhibition. In outline:
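Recombinant human AChE (50 mU/mL in the enzyme mix) and human liver microsomes (0.25 mg/mL final) were preincubated with compound and NADPH (0.25 mg/mL final) for 30 min at 37 C. Acetylthiocholine/DTNB was then added; thiocholine was read colorimetrically after 10 min at room temperature.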

Structures are written as SMILES. Records with an inconclusive call do not appear. A structure can be active in one record and inactive in another. Calls of active or inactive are those of the source. The call rests on the fitted dose curve.

Acetylcholinesterase (Homo sapiens), sequence (P22303 whole entry, looked up): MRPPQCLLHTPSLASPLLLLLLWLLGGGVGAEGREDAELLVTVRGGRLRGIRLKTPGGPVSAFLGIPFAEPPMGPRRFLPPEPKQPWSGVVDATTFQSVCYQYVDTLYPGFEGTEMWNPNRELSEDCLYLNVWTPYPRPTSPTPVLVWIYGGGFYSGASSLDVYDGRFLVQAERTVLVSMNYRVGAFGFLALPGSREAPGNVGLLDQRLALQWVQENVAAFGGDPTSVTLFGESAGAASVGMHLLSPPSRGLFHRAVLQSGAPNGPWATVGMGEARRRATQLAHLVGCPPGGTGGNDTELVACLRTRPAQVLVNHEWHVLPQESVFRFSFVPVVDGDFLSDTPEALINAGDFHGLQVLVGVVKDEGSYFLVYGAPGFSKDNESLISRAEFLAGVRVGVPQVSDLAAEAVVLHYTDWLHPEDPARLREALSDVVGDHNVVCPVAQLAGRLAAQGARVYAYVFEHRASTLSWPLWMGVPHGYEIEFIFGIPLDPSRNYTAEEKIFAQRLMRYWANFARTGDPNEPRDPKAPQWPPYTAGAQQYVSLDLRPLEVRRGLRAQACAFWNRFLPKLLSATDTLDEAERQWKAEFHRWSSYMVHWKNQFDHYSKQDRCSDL

For the compound `O=C(c1ccc(O)cc1)c1ccc(O)c(O)c1O`, the Potency entry in experiment [1], in experiment [2], in experiment [3] and in experiment [4] was “inactive” each time.
Regarding `CCCCC(CC)CCC(CC(C)C)OS(=O)(=O)O` (stereo not given), the Potency entry in experiment [1], in experiment [2], in experiment [3] and in experiment [4] was “inactive” each time.
Consider `Nc1ccc(S(=O)(=O)Nc2nccs2)cc1`, for which the Potency result in experiment [1], in experiment [2], in experiment [3] and in experiment [4] was “inactive” throughout.
Regarding `COc1ccc(C(Cl)=C(c2ccc(OC)cc2)c2ccc(OC)cc2)cc1`, the Potency entry in experiment [1], in experiment [2], in experiment [3] and in experiment [4] was “inactive” each time.
Turning to `O=C[O][Al]([O]C=O)[O]C=O`, the Potency entry in experiment [1], in experiment [2], in experiment [3] and in experiment [4] was “inactive” each time.
Consider `OC[C@H]1O[C@@H](Oc2ccc(O)cc2)[C@H](O)[C@@H](O)[C@@H]1O`, for which the Potency entry in experiment [1], in experiment [2], in experiment [3] and in experiment [4] was “inactive” in each case.
As for `O=c1cc[nH]c(=S)[nH]1`, the Potency entry in experiment [1], in experiment [2], in experiment [3] and in experiment [4] was “inactive” each time.
On to `NCCCOCCOCCOCCCN`, for which the Potency entry in experiment [1], in experiment [2], in experiment [3] and in experiment [4] was “inactive” each time.
Consider `C=CN1CCCC1=O`, for which the Potency entry in experiment [1], in experiment [2], in experiment [3] and in experiment [4] was “inactive” in each case.
In the case of `O=Nc1ccc(O)cc1`, the Potency entry in experiment [1], in experiment [2], in experiment [3] and in experiment [4] was “inactive” in each case.
Take `C[C@]12CC[C@@H]3c4ccc(O)cc4CC[C@H]3[C@@H]1CC[C@@H]2O`: the Potency result in experiment [1], in experiment [2], in experiment [3] and in experiment [4] was “inactive” each time.
With `CC(C)OB(OC(C)C)OC(C)C`, the Potency entry in experiment [1], in experiment [2], in experiment [3] and in experiment [4] was “inactive” in each case.
For `O=C(O)C(Cc1cc(I)c(O)c(I)c1)c1ccccc1` (stereo not given), the Potency result in experiment [1], in experiment [2], in experiment [3] and in experiment [4] was “inactive” each time.
For the compound `CCOB(OCC)OCC`, the Potency result in experiment [1], in experiment [2], in experiment [3] and in experiment [4] was “inactive” in each case.
Regarding `CCCCS(=O)(=O)N[C@@H](Cc1ccc(OCCCCC2CCNCC2)cc1)C(=O)O`, the Potency entry in experiment [1], in experiment [2], in experiment [3] and in experiment [4] was “inactive” throughout.
On to `O=[N+]([O-])c1cc(N(CCO)CCO)ccc1NCCO`, for which the Potency entry in experiment [1], in experiment [2], in experiment [3] and in experiment [4] was “inactive” throughout.
For `CC1(C)S[C@@H]2[C@H](NC(=O)COc3ccccc3)C(=O)N2[C@H]1C(=O)O`, the Potency entry in experiment [1], in experiment [2], in experiment [3] and in experiment [4] was “inactive” in each case.
For the compound `COS(=O)(=O)C(F)(F)F`, the Potency result in experiment [1], in experiment [2], in experiment [3] and in experiment [4] was “inactive” each time.
In the case of `Oc1c(I)cc(I)c2cccnc12`, the Potency entry in experiment [1], in experiment [2], in experiment [3] and in experiment [4] was “inactive” in each case.
As for `CC/C=C\C/C=C\C/C=C\CCCCCCCC(=O)O`, the Potency result in experiment [1], in experiment [2], in experiment [3] and in experiment [4] was “inactive” in each case.
`Clc1nc(C(Cl)(Cl)Cl)c(Cl)c(Cl)c1Cl`: the Potency entry in experiment [1], in experiment [2], in experiment [3] and in experiment [4] was “inactive” each time.
Consider `CCCCN(CCCC)CCCC`, for which the Potency entry in experiment [1], in experiment [2], in experiment [3] and in experiment [4] was “inactive” each time.
As for `CN1C(CSCC(F)(F)F)Nc2cc(Cl)c(S(N)(=O)=O)cc2S1(=O)=O` (stereo not given), the Potency entry in experiment [1], in experiment [2], in experiment [3] and in experiment [4] was “inactive” each time.
Consider `CC(C)=CCl`, for which the Potency result in experiment [1], in experiment [2] and in experiment [4] was “inactive” throughout. Also, the Potency in experiment [3] is 22.7 µM (active) and inactive.
For the compound `NC(=O)N/N=C/c1ccc([N+](=O)[O-])o1`, the Potency entry in experiment [1], in experiment [2], in experiment [3] and in experiment [4] was “inactive” each time.
Regarding `CCCOC(=O)c1ccc(C(=O)OCCC)nc1`, the Potency result in experiment [1], in experiment [2], in experiment [3] and in experiment [4] was “inactive” in each case.
Turning to `Cc1c(N(C)CS(=O)(=O)O)c(=O)n(-c2ccccc2)n1C`, the Potency result in experiment [1], in experiment [2], in experiment [3] and in experiment [4] was “inactive” throughout.
On to `CCCc1c(OCCCOc2ccc(OCC(=O)O)cc2)ccc(C(C)=O)c1O`, for which the Potency entry in experiment [1], in experiment [2], in experiment [3] and in experiment [4] was “inactive” throughout.
Consider `CC(=O)N(CC(O)CO)c1c(I)c(C(=O)NCC(O)CO)c(I)c(C(=O)NCC(O)CO)c1I` (stereo not given), for which the Potency entry in experiment [1], in experiment [2], in experiment [3] and in experiment [4] was “inactive” throughout.
Take `COc1ccc(OC(F)(F)F)cc1CN[C@H]1CCCN[C@H]1c1ccccc1`: the Potency result in experiment [1], in experiment [2], in experiment [3] and in experiment [4] was “inactive” throughout.
Regarding `C[C@H]1C[C@H](O)c2ccsc2S1(=O)=O`, the Potency entry in experiment [1], in experiment [2], in experiment [3] and in experiment [4] was “inactive” throughout.
Regarding `CCOc1ccc(NC(=O)CC(C)O)cc1` (stereo not given), the Potency result in experiment [1], in experiment [2], in experiment [3] and in experiment [4] was “inactive” throughout.
Turning to `O=C(O)/C=C/c1cnc[nH]1`, the Potency entry in experiment [1], in experiment [2], in experiment [3] and in experiment [4] was “inactive” in each case.
`NC(=O)Cc1cccc(C(=O)c2ccccc2)c1N`: the Potency result in experiment [1], in experiment [2], in experiment [3] and in experiment [4] was “inactive” in each case.
`CC(=O)OC1CCCCC1`: the Potency result in experiment [1], in experiment [2], in experiment [3] and in experiment [4] was “inactive” in each case.
In the case of `Cc1ccc(S(=O)(=O)NC2CCCCC2)cc1`, the Potency result in experiment [1], in experiment [2], in experiment [3] and in experiment [4] was “inactive” throughout.
Take `CSc1c(Cl)c(Cl)c(Cl)c(Cl)c1Cl`: the Potency entry in experiment [1], in experiment [2], in experiment [3] and in experiment [4] was “inactive” throughout.
With `CC1(C)C(=O)NC(=O)N1CO`, the Potency entry in experiment [1], in experiment [2], in experiment [3] and in experiment [4] was “inactive” each time.
Take `CN1C(CCl)Nc2cc(Cl)c(S(N)(=O)=O)cc2S1(=O)=O` (stereo not given): the Potency entry in experiment [1], in experiment [2], in experiment [3] and in experiment [4] was “inactive” throughout.
With `CC(=O)[C@H]1CC[C@H]2[C@@H]3CC=C4C[C@@H](O)CC[C@]4(C)[C@H]3CC[C@]12C`, the Potency entry in experiment [1], in experiment [2], in experiment [3] and in experiment [4] was “inactive” throughout.
